Calls of active or inactive are those of the source.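 Rule for the calls, unless noted: active = fluorescence slope higher than the sample average by over 3 SD (cut at about -0.22 in these data, passing the limit was not always enough); inactive = the rest.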
Legend:
[1] = target: Voltage-gated potassium channel subunit beta-2 (Rattus norvegicus) (UniProt P62483); assay: inhibitors of rat Kvbeta2 reductase activity – biochemical, NADPH fluorescence, primary screen (AID 622); settings: recombinant KvBeta, 4-cyanobenzaldehyde reduction, at 10 µM, stronger effect = higher value;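 note: slope of raw intensity against log time taken from 70 to 1610 s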
Chain of Voltage-gated potassium channel subunit beta-2 (Rattus norvegicus) (P62483 whole entry, looked up): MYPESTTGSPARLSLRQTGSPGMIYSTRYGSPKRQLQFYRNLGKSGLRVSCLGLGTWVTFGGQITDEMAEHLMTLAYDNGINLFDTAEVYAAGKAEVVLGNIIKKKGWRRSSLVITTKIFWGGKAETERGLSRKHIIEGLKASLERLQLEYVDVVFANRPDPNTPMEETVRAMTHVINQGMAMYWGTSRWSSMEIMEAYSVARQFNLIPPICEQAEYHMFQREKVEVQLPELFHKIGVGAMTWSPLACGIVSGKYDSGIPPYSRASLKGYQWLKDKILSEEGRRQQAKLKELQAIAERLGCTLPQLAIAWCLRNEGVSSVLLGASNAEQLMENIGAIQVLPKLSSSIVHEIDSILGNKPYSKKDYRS

[2] = target: Voltage-gated potassium channel subunit beta-2 (Rattus norvegicus) (UniProt P62483); assay: enhancers of rat Kvbeta2 NADPH turnover – biochemical, NADPH fluorescence, primary screen (AID 623;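 active = NADPH fluorescence slope more negative than the mean of all samples by about 3 SD, 99.7% confidence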;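 note: fluorescence intensity change per second fitted from 20 to 320 s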); settings: Recombinant KvBeta, NADPH fluorescence decrease slope, 10 min; at 10 µM; stronger effect = lower value
[3] = target: Alpha-2C adrenergic receptor (Homo sapiens) (UniProt P18825); assay: compounds altering alpha2C-coupled GIRK flux – cell-based, HEK293 alpha2C/GIRK1/2, thallium flux, primary screen (AID 624;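 active = fluorescence slope after compound addition differing from the mean of all screened samples at 99.7% confidence, in either direction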;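 note: slope of fluorescence ratio to pre-addition baseline per second over 15 to 24 s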); settings: thallium flux BTC fluorescence, at 10 µM, actives lie on both sides
Chain of Alpha-2C adrenergic receptor (Homo sapiens) (P18825 whole entry, looked up): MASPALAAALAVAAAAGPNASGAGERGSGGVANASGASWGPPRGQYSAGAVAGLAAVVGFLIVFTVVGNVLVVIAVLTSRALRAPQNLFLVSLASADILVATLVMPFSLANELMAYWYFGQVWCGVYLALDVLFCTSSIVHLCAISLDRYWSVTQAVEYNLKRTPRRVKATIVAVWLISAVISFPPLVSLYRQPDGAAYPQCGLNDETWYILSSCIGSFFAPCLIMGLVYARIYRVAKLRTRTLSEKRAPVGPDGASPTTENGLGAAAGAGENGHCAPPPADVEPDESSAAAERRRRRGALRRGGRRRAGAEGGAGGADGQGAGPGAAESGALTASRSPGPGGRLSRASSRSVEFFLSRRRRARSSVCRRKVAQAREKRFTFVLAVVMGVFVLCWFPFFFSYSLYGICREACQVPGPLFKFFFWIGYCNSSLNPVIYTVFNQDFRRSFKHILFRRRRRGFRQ

[4] = blockers of RIG-like receptor reporter activation – cell-based, Sendai virus stimulus, luciferase, 10K MLSCN set, TLR/RLR signaling modifier project, primary screen (AID 602276;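 active = inhibition at or above 50% at 10 µM; inactive = inhibition below 50%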;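 note: firefly luciferase from ISG56 promoter only with Renilla not read in this screen; 0% = Sendai virus plus DMSO and 100% = medium plus DMSO without virus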); settings: HEK293 RL24 IRF3 luciferase reporter, at 10 µM, stronger effect = higher value
[5] = TLR3 IRF3 reporter activation blockers – cell-based, poly I:C stimulus, luciferase, 10K MLSCN set, primary screen (AID 602277;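 active = inhibition of the reporter signal at or above 50%; inactive = inhibition below 50%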); settings: HEK293-TLR3 RL24 IRF3 luciferase reporter, at 10 µM, stronger effect = higher value
[6] = target: Muscarinic acetylcholine receptor M4 (Homo sapiens) (UniProt P08173); assay: M4-linked GIRK flux change, two-sided – cell-based, HEK293 M4/GIRK, thallium flux, BTC-AM, M4 allosteric agonist project, primary screen (AID 625;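 active = fluorescence slope after compound addition differing from the mean of all tested samples at 99.7% confidence, mostly higher but some lower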;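 note: thallium influx through GIRK channels coupled to M4 in HEK293 cells with BTC-AM dye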); settings: at 10 µM, actives lie on both sides
Chain of Muscarinic acetylcholine receptor M4 (Homo sapiens) (P08173 whole entry, looked up): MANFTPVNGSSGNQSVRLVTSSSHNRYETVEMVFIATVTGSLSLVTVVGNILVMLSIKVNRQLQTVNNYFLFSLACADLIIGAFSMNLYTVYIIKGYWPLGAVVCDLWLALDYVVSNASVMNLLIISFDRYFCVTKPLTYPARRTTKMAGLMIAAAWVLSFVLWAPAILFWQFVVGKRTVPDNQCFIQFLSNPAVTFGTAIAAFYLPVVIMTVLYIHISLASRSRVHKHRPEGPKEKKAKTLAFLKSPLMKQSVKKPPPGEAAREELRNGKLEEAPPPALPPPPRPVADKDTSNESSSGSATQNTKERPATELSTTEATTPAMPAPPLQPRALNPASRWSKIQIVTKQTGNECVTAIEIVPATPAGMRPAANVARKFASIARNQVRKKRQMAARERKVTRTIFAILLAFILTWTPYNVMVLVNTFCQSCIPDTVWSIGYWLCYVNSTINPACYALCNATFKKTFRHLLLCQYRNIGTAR

[7] = inhibitors of larval lipid processing in zebrafish, primary screen, whole organism, PED6 fluorescence, gall bladder and intestine (AID 686;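 active = a full or partial loss of lipid-probe fluorescence in the fish gall bladder, intestine or both, judged by eye; inactive = no fluorescence loss, or compound toxic to the fish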;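 note: larvae 5 to 7 days old with five fish per well; signal comes from phospholipase A2 cleavage of quenched PED6 carried via bile; overnight exposure to compound and PED6 before scoring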); settings: Zebrafish larvae PED6 lipid processing, fluorescence scoring; screened at 20 µM (by protocol)
[8] = reduction of polyQ htt aggregates in cells – imaging, exon1htt(103Q)mCFP cells, high-content imaging, primary screen (AID 483;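 active = visual image review flags a hit and inhibition of aggregation exceeds 20%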;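 note: compound exposure lasted 3 days before fixation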;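 for nuclei count: percent of the per-plate median nuclei count of sample wells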); settings: exon1htt(103Q)mCFP cell line, aggregate imaging, at 2 µM; inhibition of aggregation: stronger effect = higher value; nuclei count: measured here: cell count, toxicity
[9] = endothelial E-selectin expression blockers – imaging, HUVEC, immunofluorescence, MLSMR starter and 10KST1 sets, primary screen (AID 487;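 active = visually confirmed hit in the image check and inhibition above 20%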;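 for inhibition: signal is fraction of cell area covered by stained E-selectin grains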;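 for nuclei count: 100% = median nuclei count of all wells on the same plate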); settings: HUVEC TNFalpha-induced E-selectin immunofluorescence imaging, at 2 µM; inhibition: stronger effect = higher value; nuclei count: measured here: cell number, toxicity
[10] = Primary imaging screen for DUSP6 inhibitors that restore phospho-Erk in transfected HeLa cells, chemical complementation (AID 609;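 active = compounds giving at least 50% inhibition in the cell-based MKP-3 phosphatase rescue imaging test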;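 for inhibition: phospho-Erk level distribution per well compared with pooled transfected vehicle control wells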); settings: HeLa MKP-3 transfected, phospho-Erk imaging KS statistic, at 10 µM, cells stimulated with TPA for 15 min
[11] = target: Dual specificity protein phosphatase 6 (Homo sapiens) (UniProt Q16828); assay: as above; settings: HeLa MKP-3 transfected, phospho-Erk imaging KS statistic; at 10 µM; stronger effect = higher value; cells stimulated with TPA for 15 min
Chain of Dual specificity protein phosphatase 6 (Homo sapiens) (Q16828 whole entry, looked up): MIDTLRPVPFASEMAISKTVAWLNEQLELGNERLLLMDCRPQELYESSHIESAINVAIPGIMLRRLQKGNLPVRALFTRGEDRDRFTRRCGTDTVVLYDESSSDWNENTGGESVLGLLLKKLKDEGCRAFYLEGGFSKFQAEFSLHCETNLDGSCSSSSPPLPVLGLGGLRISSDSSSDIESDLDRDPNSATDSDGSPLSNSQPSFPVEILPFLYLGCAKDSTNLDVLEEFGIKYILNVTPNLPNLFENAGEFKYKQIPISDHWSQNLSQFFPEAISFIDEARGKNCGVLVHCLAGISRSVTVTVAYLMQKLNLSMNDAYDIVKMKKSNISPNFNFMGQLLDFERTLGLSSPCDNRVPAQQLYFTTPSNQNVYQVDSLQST

[12] = loss of swimming-algae plug formation – whole organism, Chlamydomonas reinhardtii, WT vs cilia-less mutant, absorbance, 96-well, primary screen (AID 463189;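 active = inhibition at or above 50% relative to wild type and mutant plate controls; inactive = inhibition below 50%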;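 note: 0% = wild type cc124 cells in DMSO and 100% = ciliumless bld1 mutant cells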); settings: Chlamydomonas reinhardtii gravitaxis, OD600 absorbance, 2 days; at 10 µM; stronger effect = higher value
[13] = measured here: cell density z-score
[14] = measured here: nuclear c-Myc green intensity z-score
[15] = measured here: nuclear pErk red intensity z-score, stronger effect = higher value

Cc1cc(C)cc(N(CC(=O)Nc2cccc(C)n2)S(=O)(=O)c2c(C)noc2C)c1
inactive: fluorescence slope [1] -0.598 | NADPH fluorescence slope [2] -3.4e-05 | slope [3] 0.00547 | inhibition [4] 11.9% | inhibition [5] 42.2%

Cc1cccc(-n2ccnc2SCC(=O)Nc2cc(C)on2)c1
inactive: fluorescence slope [1] -0.513 | NADPH fluorescence slope [2] 3.9e-06 | fluorescence slope [6] 0.00505 | inhibition [4] -19% | inhibition [5] -43.2%

CCOC(=O)C1CCCN(C(=O)c2cc3c(-c4cccc(OC)c4)nn(C)c3s2)C1 (configuration not stated)
inactive: fluorescence slope [1] -0.355 | NADPH fluorescence slope [2] -3.7e-05 | slope [3] 0.00666 | outcome [7] | inhibition [4] -33.2% | inhibition [5] 39.4%

O=C(CSc1nc2c(sc3ccccc32)c(=O)n1Cc1ccco1)NCC1CCCO1 (configuration not stated)
inactive: fluorescence slope [1] -0.58 | NADPH fluorescence slope [2] -4.5e-05 | fluorescence slope [6] 0.00708 | inhibition [4] 19.7% | inhibition [5] 20.3%

Cc1ccccc1-c1nc(CS(=O)(=O)CC(=O)N(C)C2CCCCC2)c(C)o1
inactive: fluorescence slope [1] -0.49 | NADPH fluorescence slope [2] -3.4e-05 | slope [3] 0.00717 | inhibition [4] -5.9% | inhibition [5] -32.7%

Cn1c(=O)[nH]c2cc3ccccc3cc21
inactive: fluorescence slope [1] -0.527 | NADPH fluorescence slope [2] -6.1e-05 | fluorescence slope [6] 0.00589 | inhibition [4] 4.54% | inhibition [5] 5.31%

C1CCC2=NCCCN2CC1
inactive: inhibition of aggregation [8] 7.9% | inhibition [9] -40.2% | fluorescence slope [1] -0.37 | NADPH fluorescence slope [2] 4.2e-05 | slope [3] 0.00592 | inhibition [4] 10.9% | inhibition [5] 20.9%
99.2%: nuclei count [9]
102%: nuclei count [8]

CC(C)(C)C1CCc2onc(C(=O)Nc3cnn(Cc4ccc(F)cc4)c3)c2C1 (configuration not stated)
inactive: fluorescence slope [1] -0.58 | NADPH fluorescence slope [2] 1.6e-05 | fluorescence slope [6] 0.00687 | inhibition [4] 12% | inhibition [5] 19.7%

COc1ccc(CNC(=O)COC(=O)c2n[nH]c3ccccc23)cc1OC
171%: nuclei count [9]
108%: nuclei count [8]
inactive: inhibition of aggregation [8] -22.1% | inhibition [9] -287% | fluorescence slope [1] -0.382 | NADPH fluorescence slope [2] 1.4e-05 | slope [3] 0.00438 | inhibition [4] 6.09% | inhibition [5] -3.54%

Cc1cc(C)cc(-n2ccnc2SCC(=O)Nc2ccc3c(c2)OCCO3)c1
inactive: fluorescence slope [1] -0.57 | NADPH fluorescence slope [2] -3.9e-05 | fluorescence slope [6] 0.00517 | inhibition [4] 1.38% | inhibition [5] -4.03%

Cc1ccc2oc(=O)c3cnn(CC(=O)N4CCCc5ccccc54)c3c2c1
inactive: fluorescence slope [1] -0.49 | NADPH fluorescence slope [2] 1.1e-05 | slope [3] 0.00798 | inhibition [4] 29.3% | inhibition [5] 19.2%

Clc1ccc(-c2nnc3sc(-c4ccc(Br)o4)nn23)cc1
181%: nuclei count [9]
inactive: inhibition of aggregation [8] 10.6% | inhibition [9] -136% | fluorescence slope [1] -0.346 | NADPH fluorescence slope [2] 2.1e-05 | slope [3] 0.0087 | inhibition [4] 6.08% | inhibition [5] -13%
97.9%: nuclei count [8]

CC(=O)N1CCc2cc(S(=O)(=O)NCCC(=O)NC3CCCc4ccccc43)ccc21 (configuration not stated)
inactive: fluorescence slope [1] -0.388 | NADPH fluorescence slope [2] -4e-05 | slope [3] 0.00543 | outcome [7] | inhibition [4] -3.18% | inhibition [5] -2.7%

COc1cc(C(=O)Nc2ccccn2)cc(OC)c1OC
-1.03: z-score [10, 14]
-0.193: z-score [10, 13]
inactive: inhibition [9] -234% | inhibition [11] -2.07% | fluorescence slope [1] -0.398 | NADPH fluorescence slope [2] -5.6e-05 | fluorescence slope [6] 0.00377 | outcome [7] | inhibition [12] 6.27%
165%: nuclei count [9]
0.79: z-score [10, 15]

CN(C)CCOC(c1ccccc1)c1ccccc1 (tested in a mixture with another compound)
131%: nuclei count [9]
-0.839: z-score [10, 15]
0.752: z-score [10, 13]
inactive: inhibition [9] -105% | inhibition [11] 13.3% | fluorescence slope [1] -0.486 | NADPH fluorescence slope [2] -8.1e-06 | slope [3] 0.00507 | inhibition [4] 23.9% | inhibition [5] 33.9%
0.00544: z-score [10, 14]

CN(C)CCOC(c1ccccc1)c1ccccc1
0.78: z-score [10, 15]
0.456: z-score [10, 14]
-0.686: z-score [10, 13]
inactive: inhibition [9] -7% | inhibition [11] 5.42% | fluorescence slope [1] -0.465 | NADPH fluorescence slope [2] -4.4e-05 | slope [3] 0.00555 | inhibition [4] 11.6% | inhibition [5] 38.5%
124%: nuclei count [9]

Cn1c(=O)oc2cc(S(=O)(=O)NCCC(=O)N3CCc4ccccc4C3)ccc21
inactive: fluorescence slope [1] -0.514 | NADPH fluorescence slope [2] -9.1e-05 | slope [3] 0.00621 | inhibition [4] 13.9% | inhibition [5] 18.7%

O=C(Nc1cc(Cl)ccc1Cl)c1noc2c1CCCC2
inactive: fluorescence slope [1] -0.601 | NADPH fluorescence slope [2] -9e-06 | slope [3] 0.00618 | inhibition [4] -3.4% | inhibition [5] 26.6%

O=C(NC1CCCCCC1)C1c2ccccc2C(=O)N1Cc1cccnc1 (configuration not stated)
inactive: fluorescence slope [1] -0.575 | NADPH fluorescence slope [2] 1.2e-05 | slope [3] 0.00527 | inhibition [4] 1.87% | inhibition [5] 17.1%

CCOC(=O)CNC(=O)C(Cc1ccccc1)NS(=O)(=O)c1ccc2c(c1)CCC(=O)N2 (configuration not stated)
inactive: fluorescence slope [1] -0.438 | NADPH fluorescence slope [2] -0.000333 | fluorescence slope [6] 0.00524 | inhibition [4] 0.424% | inhibition [5] 15.6%

O=C1[C@@H]2C(c3ccccc3Cl)=NO[C@@H]2C(=O)N1Cc1ccccc1
inactive: inhibition of aggregation [8] -2.9% | inhibition [9] -238% | fluorescence slope [1] -0.328 | NADPH fluorescence slope [2] -5.7e-05 | slope [3] 0.00529 | inhibition [4] 9.22% | inhibition [5] 12.2%
213%: nuclei count [9]
90.6%: nuclei count [8]

COc1ccc(CCN(C)CCCC(C#N)(c2ccc(OC)c(OC)c2)C(C)C)cc1OC (configuration not stated)
-0.13: z-score [10, 13]
114%: nuclei count [9]
inactive: inhibition [9] -110% | inhibition [11] 12.4% | fluorescence slope [1] -0.461 | NADPH fluorescence slope [2] -2.2e-05 | inhibition [4] 2.16% | inhibition [5] 27%
-0.251: z-score [10, 14]
-0.441: z-score [10, 15]

CCC(C)(NC(=O)c1ccc(=O)[nH]c1)C(=O)NC1CCCC1 (configuration not stated)
inactive: fluorescence slope [1] -0.551 | NADPH fluorescence slope [2] -5e-05 | slope [3] 0.00548 | inhibition [4] 8% | inhibition [5] 24.2%

O=C(C1CCN(S(=O)(=O)c2cnc[nH]2)CC1)N1CCN(c2ncccn2)CC1
active: inhibition [5] 88.9%
inactive: fluorescence slope [1] -0.353 | NADPH fluorescence slope [2] -7e-05 | slope [3] 0.00534 | outcome [7] | inhibition [4] -35.5%

COc1ccc(CN2CC(C(=O)NCc3ccccn3)CC2=O)cc1 (configuration not stated)
inactive: fluorescence slope [1] -0.582 | NADPH fluorescence slope [2] -2.5e-07 | fluorescence slope [6] 0.00691 | inhibition [4] 14.9% | inhibition [5] 23.4%

O=C(NCCC1=CCCCC1)C1CCN(S(=O)(=O)c2cccc3cccnc23)CC1
inactive: fluorescence slope [1] -0.494 | NADPH fluorescence slope [2] 2.4e-05 | slope [3] 0.00594 | inhibition [4] -7.21% | inhibition [5] -9.62%

— PubChem BioAssay
